Vc quorum ag-1 = inducers of Vibrio cholerae quorum light production without autoinducers, primary screen, BH1578 luxS cqsA deficient, single point; V. cholerae BH1578 lux reporter, luminescence, 6 h; activation, % at 18.7 µM; 0.16% of 350,000 active; AID 588436, 2011; in the data active means activation mostly above about 9.7%, no sharp cut-off
PfHsp40 yeast = rescue of yeast from PfHsp40 toxicity, primary screen, S. cerevisiae, ATP luminescence | S. cerevisiae expressing PfHsp40, growth rescue | growth rescue, % at 12.5 µM | 0.68% of 340,000 active | AID 504582, 2011; in the data active means growth rescue above about 28%, passing the limit was not always enough;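 further: yeast W303a lacking pdr1 and pdr3 grown in galactose medium; growth measured after three days at 30 °C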
BioA inh = M. tuberculosis BioA enzyme inhibitors, primary screen, biochemical, plate reader, single point, HTS; 7,8-diaminopelargonic acid synthase BioA (Mycobacterium tuberculosis); purified M. tuberculosis BioA enzyme; inhibition, % at 9.99 µM; 0.096% of 360,000 active; AID 602481, 2012; in the data active means inhibition above about 40%
TcdB inh = TcdB glycohydrolase inhibitors, primary screen, biochemical, single point, plate reader. inhibition, % at 9.99 µM. 0.24% of 350,000 active. Toxin B (Clostridioides difficile), P18177. TcdB glycohydrolase enzymatic assay. AID 652162, 2013; in the data active means inhibition above about 10%
DUSP3 inh = VHR1 phosphatase inhibitors, primary screen, biochemical, absorbance, uHTS | Dual specificity protein phosphatase 3 (Homo sapiens), P51452 | recombinant VHR phosphatase, pNPP absorbance | inhibition, % at 13.3 µM | 0.52% of 290,000 active; in the data active means inhibition above about 50%
Yp Topo-I inh = Yersinia pestis topoisomerase I inhibitors, primary screen, biochemical, cleavage product accumulation, plate reader, single point | DNA topoisomerase I (Yersinia pestis CO92) | Y. pestis Topo-I cleavage product accumulation | activity, % at 10 µM | 0.064% of 360,000 active; in the data active means activity above about 50%, passing the limit was not always enough
Vc quorum ag-2 = V. cholerae lux activation without autoinducers – BH1578 luxS cqsA deficient, cherry-pick, plate reader, dose response | shares compounds with Vc quorum ag-1 | V. cholerae BH1578 lux reporter, luminescence, 6 h | activation, % at 50 µM | 620 tested, under 10 active; call rule not given here
HeLa 24h tox = HeLa cell cytotoxicity, dose response, cytotoxicity control, 24 h, dry powder. shares compounds with Vc quorum ag-1. HeLa viability, CellTiter-Glo ATP luminescence. activity change, negative = cytotoxicity, % at 35 µM. 25 tested, under 10 active. AID 624140, 2012;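 active means signal drop with fitted half-maximal concentration at or below twice the highest valid dose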
Numbers without * were called inactive; i = inactive; . = no result shown; + = active, no number. The list is not random: actives were taken first. Their share in the collection is about 1.2%.

SMILES | Vc quorum ag-1 | PfHsp40 yeast | BioA inh | TcdB inh | DUSP3 inh | Yp Topo-I inh | Vc quorum ag-2 | others
O=C(c1ccccc1)c1nc2ccccc2n(CCCn2c(=O)c(C(=O)c3ccccc3)nc3ccccc32)c1=O | i | -1 | 0 | . | 34 | 9 | .
O=C(CNC(=O)c1ccncc1)Nc1ccc(F)c(F)c1 | 12 | -1 | 0 | 0 | 0 | 3 | 0
CCC1Nc2ncnc(N3CCN(c4ccccc4)CC3)c2N(Cc2ccccc2)C1=O (stereo not drawn) | 6 | 1 | -3 | 0 | . | 14 | 0
CCn1c(CC(=O)Nc2cccc(Cl)c2Cl)nnc1SCCOc1ccc(OC)cc1 | . | 0 | . | 0 | 23 | 7 | i | HeLa 24h tox=7
N#C/C(=C/c1cn(-c2ccccc2)nc1-c1cccc(OCc2ccc(F)cc2)c1)C(=O)NCCCn1ccnc1 | 0 | -2 | . | . | 5 | 25 | .
O=C(NCc1ccccc1F)C(=O)NCC1CCCN1S(=O)(=O)c1ccccc1 (stereo not drawn) | 12 | 0 | -3 | 2 | . | 6 | 1
CCCc1nn(C)c2c(=O)[nH]c(-c3cc(S(=O)(=O)N(CCO)CCO)ccc3OCC)nc12 | -2 | 1 | . | 0 | -19 | -6 | .
COc1ccc(NC(=O)COc2cccc3c2CCNC3=O)cc1 | 27* | -1 | . | -1 | . | 3 | 3
COc1ccc(N2C(=O)CC(N3CCC(O)(c4ccc(Br)cc4)CC3)C2=O)cc1 (stereo not drawn) | 0 | 0 | 2 | . | 39 | 3 | .
O=C(OCn1nnc2ccccc2c1=O)c1ccco1 | 0 | -1 | -2 | 1 | 19 | 5 | .
CCCNC(=O)N(C)C[C@@H]1Oc2ncc(C#CCc3ccccc3)cc2C(=O)N([C@H](C)CO)C[C@H]1C | . | . | -2 | 1 | . | . | .
COc1ccc(-c2noc(CCC(=O)N3CCN(c4cccc(C(F)(F)F)c4)CC3)n2)cc1 | 25* | 0 | 1 | . | 29 | -5 | 0
Nc1nc(Cl)cc(NCCc2ccccc2)n1 | . | . | . | 3 | 14 | . | .
Cc1onc(-c2ccccc2)c1C(=O)Nc1nc2c(s1)CCCC2 | 7.6* | 3 | -1 | . | -6 | -1 | 0
CCCn1nnnc1NCc1ccc(OC)cc1OC | + | 0 | 3 | 1 | 9 | -1 | i
CCn1nnc(NCc2ccc(C)cc2)n1 | . | . | . | . | . | . | . | HeLa 24h tox=10
COc1cc(CNC(C)(C)CO)cc(Br)c1OCc1ccc(Cl)cc1Cl | i | -2 | . | 2 | -7 | -15 | .
Oc1ccc2oc3c(c2c1C=NCc1ccncc1)CCCC3 | -1 | -1 | -5 | 0 | -13 | -8 | .
Cc1noc(C)c1NC(=O)Nc1cccc2c1O[C@H](CN(C)S(=O)(=O)c1cccs1)[C@@H](C)CN([C@H](C)CO)C2=O | 12 | -1 | 1 | 0 | . | 12 | 0
CCCc1ccc(-c2ccc(/C=C/C(=O)O)cc2)nc1 | i | 0 | . | 1 | -7 | -12 | .
N[C@@H](Cc1c[nH]c2ccccc12)c1nnc(SCc2ccccc2)o1 | -2 | 0 | 7 | . | 31 | 7 | .
Cc1ccc(-n2nnnc2SCC(=O)NCC2CCCO2)cc1C (stereo not drawn) | 12 | 1 | -1 | -1 | . | 1 | -101
CCC1(CC)NC(=O)N(CC(=O)OCC(=O)NC(=O)c2ccccc2OC)C1=O | 14 | -1 | 0 | 0 | . | -9 | 0
CN(C)C(=O)c1ccc(-c2ccc3n(c2=O)C[C@H]2[C@H](CO)[C@@H](C(=O)NCCc4ccccc4)N[C@@H]32)cc1 | . | . | 1 | 0 | . | . | .
O=S(=O)(/N=C(/Nc1nc2ccccc2s1)c1ccccc1)c1ccc(F)cc1 | i | 0 | -2 | 2 | . | 0 | .
COc1ccc(N=Nc2ccc(O)c3ncccc23)cc1 | i | 2 | -2 | 1 | 7 | 0 | .
C/C(=N\Nc1ccc(C(=O)c2c(C)cc3ccccn23)cc1[N+](=O)[O-])c1ccc(O)cc1 | i | 0 | 1 | 1 | 34 | -2 | .
Cc1ccc(NS(=O)(=O)c2ccc(Cl)c(N=Nc3c(O)[nH]c(=O)[nH]c3=O)c2)cc1Cl | -2 | -1 | 3 | 0 | . | -3 | .
